Compound activity as filed in PubChem.
This is a sample that favours compounds with a hit; in the whole collection about 4.2% have one here.
ssDAF12 agonist: activates DAF-12 receptor from parasite S. stercoralis. activation, % at 6.8 µM. 1% of 370,000 active. HEK293 ssDAF-12/GRIP1 lit1-tk-luc reporter, luminescence; % of 3 µM dafachronic acid response;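 active = activation above the mean over all tested compounds plus 3 SD, cut at about 0.9% in these data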
DAX1 StAR inh: blocks DAX1 repression of SF-1 activated StAR promoter. inhibition, % at 6.8 µM. 1.1% of 370,000 active. AID 652010. HEK293T StAR-luciferase reporter, SF-1/DAX-1 repression relief;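 active = inhibition above the mean over all tested compounds plus 3 SD, cut at about 3.6% in these data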;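 note: higher inhibition means more luminescence from relief of DAX-1 repression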
hgDAF12 agonist: activates the H. glycines DAF-12 receptor ligand-binding domain | HEK293 GAL4-hgDAF12 UAS-luciferase reporter, agonist luminescence; normalized to butyrate control | activation, % at 6.8 µM | 1.8% of 370,000 active | AID 687014;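 active = activation above a cutoff set at the mean of all screened compounds plus 3 SD, cut at about 10% in these data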
esBAF inh: blocks esBAF chromatin remodeling in mouse ES cells | Bmi1-luciferase knock-in reporter, 24 h; 100% = twice the neutral-well signal | reporter increase, % at 12.5 µM | AID 602393 | 2% of 350,000 active; in the data active = activation above about 40%;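 note: a rise in the Bmi1 reporter signal indicates esBAF inhibition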
hcDAF12 agonist: activates DAF-12 receptor from parasite H. contortus. HEK293 hcDAF-12 lit1-tk-luc reporter, luminescence; 0% DMSO, 100% Δ7-dafachronic acid. activation, % at 6.8 µM. 1.4% of 370,000 active;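 active = activation above the mean of all tested compounds plus 3 SD, cut at about 5.5% in these data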
Wnt bcat act: activators of Wnt/beta-catenin signaling; Wnt/beta-catenin reporter cell assay, activator, plate reader; activation, % at 9.35 µM; 1.2% of 300,000 active; AID 743398; in the data active = activation above about 30%, passing the limit was not always enough
DAX1 conf: confirmation of human DAX1 (NR0B1) inhibitors; 87% of 2,400 active; HEK293T StAR-promoter luciferase reporter, SF-1/DAX-1 repression; inhibition, % at 6.8 µM; shares compounds with DAX1 StAR inh;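 active = inhibition above the average of every tested compound plus 3 SD, cut at about 3.8% in these data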;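 note: active compounds raise luminescence by relieving repression of the StAR reporter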
Target sequence (P51843 whole entry, looked up): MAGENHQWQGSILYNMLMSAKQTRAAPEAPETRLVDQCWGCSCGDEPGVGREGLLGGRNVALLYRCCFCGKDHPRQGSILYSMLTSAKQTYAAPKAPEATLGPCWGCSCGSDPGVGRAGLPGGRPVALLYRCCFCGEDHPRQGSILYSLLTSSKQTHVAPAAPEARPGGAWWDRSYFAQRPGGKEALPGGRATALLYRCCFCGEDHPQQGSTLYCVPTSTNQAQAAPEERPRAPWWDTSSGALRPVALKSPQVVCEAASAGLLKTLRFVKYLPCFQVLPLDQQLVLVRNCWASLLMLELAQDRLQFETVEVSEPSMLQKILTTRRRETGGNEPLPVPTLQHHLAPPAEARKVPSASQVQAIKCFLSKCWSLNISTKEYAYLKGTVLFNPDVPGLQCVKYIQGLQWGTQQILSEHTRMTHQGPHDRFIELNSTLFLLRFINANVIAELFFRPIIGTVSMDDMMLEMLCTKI
SF1 mutant ctr: nonselective inhibitor or artifact in SF-1 mutant DAX1 counter-screen | shares compounds with DAX1 StAR inh | HEK293 StAR-luciferase, SF-1 AF2 mutant, luminescence | inhibition, % at 6.8 µM | 78% of 2,400 active;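 active = inhibition above the mean of all tested compounds plus 3 SD, cut at about 3% in these data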
LXRb hcDAF ctr: counter-screen for hcDAF-12 agonists: agonists of human LXR-beta; activation, % at 6.8 µM; HEK293 Gal4-LXR tk-luc reporter, luminescence, 24 h; normalized: DMSO 0%, positive control 100%; 3,400 tested, under 10 active; shares compounds with hcDAF12 agonist;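 active = mean percent activation of the reporter above a cutoff set as the average over tested compounds plus their standard deviation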
hcDAF12 conf: confirmation of H. contortus DAF-12 agonists. shares compounds with hcDAF12 agonist. HEK293 hcDAF-12 lit1-tk-luc reporter, luminescence; % of Δ7-dafachronic acid response. activation, % at 6.8 µM. 61% of 3,400 active. AID 743032;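 active = mean activation across triplicate tests above the threshold derived from the earlier primary screen, cut at about 5.5% in these data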
hgDAF12 conf: confirmation of H. glycines DAF-12 agonists; shares compounds with hgDAF12 agonist; HEK293 GAL4-hgDAF12 luciferase reporter, agonist mode; percent of butyrate response; activation, % at 6.8 µM; 80% of 3,300 active; AID 743050;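 active = mean activation over triplicate wells above the hit cutoff derived from the earlier primary screen, cut at about 11% in these data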
LXRb DAF12 ctr: LXR-beta agonism as DAF-12 counter-screen | HEK293 Gal4-LXR luciferase reporter, 24 h | AID 743051 | 3,300 tested, under 10 active | shares compounds with hgDAF12 agonist | activation, % at 6.8 µM;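 active = mean activation of the triplicate above a set limit carried over from the primary screen, none filed active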
A number is an active result; i = inactive; nt = no result shown.

SMILES	ssDAF12 agonist	DAX1 StAR inh	hgDAF12 agonist	esBAF inh	hcDAF12 agonist	Wnt bcat act	DAX1 conf	SF1 mutant ctr	hgDAF12 conf	LXRb DAF12 ctr	others
Cc1cc(C)n2c(NC3CCCC3)c(-c3cc4ccccc4o3)nc2n1	1.2	5.3	17	nt	i	i	4.2	i	i	i
C/C(=N\Nc1nccnc1Cl)c1ccc(F)cc1	1.5	9.6	20	nt	i	i	6.5	4.2	11	i
Cc1cccn2cc(-c3ccc4c(c3)NC(=O)CO4)nc12	i	i	i	nt	i	i	nt	nt	nt	nt
COc1cccc(-c2noc(-c3ccc4c(c3)OCO4)n2)c1	1.8	6.1	17	nt	i	42	13	4.0	17	i
CC(C)C#Cc1cnc2c(c1)C(=O)N([C@@H](C)CO)C[C@H](C)[C@@H](CN(C)C(=O)Cc1ccccn1)O2	nt	nt	nt	i	nt	nt	nt	nt	nt	nt
COc1ccc(CCNC(=O)COC(=O)/C=C/c2ccc(OC)c(OC)c2)cc1	i	i	i	nt	i	i	nt	nt	nt	nt
CCOC(=O)c1sc2nc(NC(=O)C(C)(C)C)sc2c1C	i	5.2	14	i	i	i	4.1	i	i	i
CC(=O)c1cccc(N/C=C\C(=O)c2ccc(C)cc2)c1	i	6.0	19.6	nt	9.6	nt	18.6	8.5	25.1	i	LXRb hcDAF ctr=i;hcDAF12 conf=9.7
O=C(c1cn(-c2ccccc2)nc1-c1ccccc1)N1CCOCC1	i	i	i	i	i	i	nt	nt	nt	nt
Cc1cc(C(=O)Nc2nc(C)c(C(=O)N(C)C)s2)ccc1[N+](=O)[O-]	i	4.6	14	nt	i	i	13	5.4	11	i
CC(C)(C)c1cc(NC(=O)c2ccco2)no1	1.0	13	14	i	14	i	12	7.0	15	i	LXRb hcDAF ctr=i;hcDAF12 conf=6.2
CS(=O)(=O)c1ccc(Cl)c(NC(=O)Cc2ccccc2F)c1	i	i	i	i	i	i	nt	nt	nt	nt
C=CCOc1ccc(/C=N/Nc2ccccn2)cc1OC	i	5.3	14	64	i	i	4.7	i	11	i
COc1ccc(NC(=O)CSc2ncnc3sc(C)cc23)cc1	i	i	i	i	i	i	nt	nt	nt	nt
O=C1c2ccccc2S(=O)(=O)N1CC1CC(c2ccc(Cl)cc2)=NO1 (stereo unspecified)	i	4.8	15	nt	6.7	46	14	7.5	14	i	LXRb hcDAF ctr=i;hcDAF12 conf=i
Cc1ccc(Cc2c(-c3ccc(C)cc3)nc3cc(C)ccn23)cc1	i	6.2	18	i	i	i	i	i	i	i
COc1ccccc1C#Cc1cnc2c(c1)C(=O)N([C@H](C)CO)C[C@H](C)[C@H](CN(C)C)O2	nt	nt	nt	i	nt	nt	nt	nt	nt	nt
c1ccc(-c2cc(-c3ccccc3)on2)cc1	1.7	5.7	18.4	nt	12.0	41.5	17.9	11.7	17.7	i	LXRb hcDAF ctr=i;hcDAF12 conf=8.0
Cc1nc(Nc2nc3ccccc3o2)nc(C)c1C	i	4.6	15	nt	6.0	i	14	5.8	16	i
Clc1ccc(OCCSc2ncccn2)c(Br)c1	1.8	5.5	21	nt	6.4	i	16	8.1	22	i
COc1cc(OC)c2c(=O)cc(-c3ccccc3)oc2c1	i	4.7	16	i	i	52	4.7	i	i	i
C[C@H](CO)N1C[C@H](C)[C@@H](CN(C)C(=O)Cc2ccccc2)OCCCC[C@H](C)Oc2ccc(NC(=O)Nc3ccc(F)cc3)cc2C1=O	nt	nt	nt	i	nt	nt	nt	nt	nt	nt
CN(C)S(=O)(=O)c1ccc(C(=O)Nc2nnc(SCc3ccccc3)s2)cc1	i	i	i	nt	i	i	nt	nt	nt	nt
COCCc1ncc(CN2CCCCC2C(=O)Nc2ccc(Oc3ccccc3)nc2)cn1 (stereo unspecified)	i	i	i	i	i	i	nt	nt	nt	nt
Cc1ccc(NC(=S)c2nc3ccccc3[nH]2)c(C)c1	1.6	5.1	24	nt	6.8	nt	17	8.1	19	i	LXRb hcDAF ctr=i;hcDAF12 conf=13
SMILES	ssDAF12 agonist	DAX1 StAR inh	hgDAF12 agonist	esBAF inh	hcDAF12 agonist	Wnt bcat act	DAX1 conf	SF1 mutant ctr	hgDAF12 conf	LXRb DAF12 ctr	others
c1ccc2nc3c(nc2c1)[nH]c1ccccc13	1.7	4.6	18	nt	7.0	93	14	7.6	17	i	LXRb hcDAF ctr=i;hcDAF12 conf=11
O=C(Nc1n[nH]c(=S)s1)c1ccc2ccccc2c1	i	16	14	i	i	i	13	6.3	13	i
COc1cc(O)cc(/C=C/c2ccccc2)c1	i	4.6	15	51	i	i	9.3	5.5	16	i
C[C@H]1CN([C@@H](C)CO)C(=O)c2cccc(NC(=O)C3CCOCC3)c2O[C@@H]1CN(C)Cc1ccncc1	nt	nt	nt	i	nt	nt	nt	nt	nt	nt
Cn1c(C(=O)Nc2ccc3c(c2)OCCO3)cc2sccc21	1.2	6.9	15	i	9.7	i	8.8	6.8	18	i	LXRb hcDAF ctr=i;hcDAF12 conf=i
Cc1ccc(-c2nnc(N)o2)cc1	i	i	i	nt	i	nt	nt	nt	nt	nt
CCOc1ccc(/C=N/Nc2ccccn2)cc1OC	i	6.7	16	nt	i	i	8.3	4.4	13	i
CCOC(=O)c1sc(NC(=O)CSc2ncccn2)nc1C	i	i	i	i	i	i	nt	nt	nt	nt
O=C(Nc1ccc2c(c1)OCCO2)C1C(c2ccccc2)=Nc2ccccc2N1C(=O)c1cccnc1 (stereo unspecified)	i	13	20	nt	11	50	20	7.9	12	i	LXRb hcDAF ctr=i;hcDAF12 conf=7.1
C[C@@H]1CN([C@@H](C)CO)C(=O)c2cccc(NS(=O)(=O)c3cccs3)c2O[C@H]1CN(C)CC1CCCCC1	nt	nt	nt	i	nt	nt	nt	nt	nt	nt
Cc1noc(C)c1S(=O)(=O)N(C)C[C@@H]1Oc2c(NS(=O)(=O)c3cn(C)cn3)cccc2C(=O)N([C@@H](C)CO)C[C@@H]1C	nt	nt	nt	i	nt	nt	nt	nt	nt	nt
C/C(=N\Nc1nccnc1Cl)c1ccc(Cl)c(Cl)c1	i	4.5	17	i	6.3	i	i	i	i	i
